# Measured values as given in publication PMC7819943, “Rice protein-binding microarrays: a tool to detect cis-acting elements near promoter regions in rice”.
# The full ranking holds about 68,000 sequences; the median of “fluorescence intensity (a.u.)” is about 9,100, and the highest 2% start at about 16,000. The entries come from a sample that favours the highest values as a whole.
# Target: OsWRKY34 (Oryza sativa, UniProt Q0JBA9 1-250)
# Assay: protein-binding microarray (RPBM); PBS, 2% BSA, 51.3 ng/ul salmon testes DNA, 50 uM zinc acetate, 200 nM TF, 25 C, 1 h; high values mean tight binding
# Conditions: protein: recombinant; tags: N-terminal polyhistidine and DsRed monomer fusion (pET32a); label: CyDye5-dUTP incorporated in the synthesized complementary strand; 3' TTTTT single-stranded linker to array surface; dsDNA, one strand shown
# Method in brief: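 Transcription factors were made in E. coli BL21-CodonPlus as N-terminal fusions to a polyhistidine tag and DsRed, then purified on Ni–NTA. After primer extension with Cy5-dUTP and blocking with 2% BSA, a custom Agilent array was exposed for 1 h at 25 °C to 200 nM protein in PBS, 2% BSA, salmon testes DNA and 50 µM zinc acetate. Washed arrays were scanned on an Axon 4000B, and the binding signal is per-feature fluorescence intensity in arbitrary units.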
# OsWRKY34, sequence (Q0JBA9 entry or part of it): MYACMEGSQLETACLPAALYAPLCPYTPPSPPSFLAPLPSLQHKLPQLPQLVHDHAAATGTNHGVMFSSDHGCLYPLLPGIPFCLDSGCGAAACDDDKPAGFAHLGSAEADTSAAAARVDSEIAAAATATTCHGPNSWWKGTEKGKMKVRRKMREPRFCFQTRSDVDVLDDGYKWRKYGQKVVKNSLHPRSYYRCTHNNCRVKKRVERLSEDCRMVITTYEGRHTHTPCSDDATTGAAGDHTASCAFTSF
row,Sequence,binding signal
1,CCGTTGGCTTTTTTAAACATGTTTGACCGTTTATTTTATTCGGAGTCACCTAGTGCAG,14100 fluorescence intensity (a.u.)
2,CTCCTACTGCCTACCGCCGACGCAGAACTCCGTGGGTTACCGGAGTCACCTAGTGCAG,8210 fluorescence intensity (a.u.)
3,GACTAATAGCTTCAGTTTTGCATGCGATGGCCACTCAAATCGGAGTCACCTAGTGCAG,10100 fluorescence intensity (a.u.)
4,CATCGCCACCACCGCAGCCGCCTCTCAATTAGGAACACGTCGGAGTCACCTAGTGCAG,10300 fluorescence intensity (a.u.)
5,TGAGGTTTTGGGTTCTTGGGCACTTCTTGTTCTAGCCAAGCGGAGTCACCTAGTGCAG,9900 fluorescence intensity (a.u.)
6,CTGTCCTCTATCGATTGTTCTGACTTGGGTCACCATGTAACGGAGTCACCTAGTGCAG,8990 fluorescence intensity (a.u.)
7,ATGAGGGGTCGGGGTTGGGCGGCGTGGGCACGGGCTCGAGCGGAGTCACCTAGTGCAG,13000 fluorescence intensity (a.u.)
8,TCGGTTTCATACGTGGGGTCTGTTGGTGGAGGTGTTGCCACGGAGTCACCTAGTGCAG,9440 fluorescence intensity (a.u.)
9,GGCAAACAATGCTCTCAGCCTCGCTTAGCTTTCACTCCACCGGAGTCACCTAGTGCAG,8030 fluorescence intensity (a.u.)
10,TTCACAATGTAAGCCATTCTAGCATTTTCCATATTTATATCGGAGTCACCTAGTGCAG,8240 fluorescence intensity (a.u.)
11,TCTTGTTCATTTCTCTCTTGCTCCGGCTCGCCTCGCATCGCGGAGTCACCTAGTGCAG,8300 fluorescence intensity (a.u.)
12,ATCGGTGTTGACCTCCATATGCTGATCAGGCCCCATTTCCCGGAGTCACCTAGTGCAG,8140 fluorescence intensity (a.u.)
13,TTGACTTTTTAGCACATGTTTGACCGTTCGTCTTATTCAACGGAGTCACCTAGTGCAG,8480 fluorescence intensity (a.u.)
14,GCCTGTTTCTCCTTCGGCTGATGATATCTGTGCTGTTTTTCGGAGTCACCTAGTGCAG,8550 fluorescence intensity (a.u.)
15,ATATAGGTTACGGATTTGTCATTGGTCGTTGTATTCTTTTCGGAGTCACCTAGTGCAG,10600 fluorescence intensity (a.u.)
16,TGTTTTTTTTCTTTCCGTATCTTTTTCTTTTTTTGGTTTTCGGAGTCACCTAGTGCAG,19700 fluorescence intensity (a.u.)
17,CTTTCCTGCACCTCCACTTTATTTAGTTCATTAATTGAATCGGAGTCACCTAGTGCAG,8660 fluorescence intensity (a.u.)
18,TACCAACATTGTAGCAACAGATTCATCTCTCTTTTTTTTTCGGAGTCACCTAGTGCAG,18100 fluorescence intensity (a.u.)
19,CTCCCTCCGTTTCAAAATGTTTGACACCGTTGACTTTTTACGGAGTCACCTAGTGCAG,28300 fluorescence intensity (a.u.)
20,TTCATATTCTTTTTTTTTTCGAGGTCATACTTTTTAATTCCGGAGTCACCTAGTGCAG,12200 fluorescence intensity (a.u.)
21,CTCCTCCCAACTTTCCCCTTTGCTACAGTAGCTCCTTCTTCGGAGTCACCTAGTGCAG,8100 fluorescence intensity (a.u.)
22,CTCTTATAACCACTTCTTTTTAAATCATTTGTTTATATGTCGGAGTCACCTAGTGCAG,10200 fluorescence intensity (a.u.)

row,Sequence,binding signal
1,AACGGTTGCAGCTCTAATTGAGGGCTTTGTTTAGTTCATGCGGAGTCACCTAGTGCAG,8640 fluorescence intensity (a.u.)
2,TTATGCCAGCCATTTCACTTTTTCCCACGTTTTGTCATTTCGGAGTCACCTAGTGCAG,18900 fluorescence intensity (a.u.)
3,CGTTGGGAGTTGGGAGGGATGGGTGGTGCATCAAGATTGACGGAGTCACCTAGTGCAG,23500 fluorescence intensity (a.u.)
4,ACGTAACACCTAGCAATTTTCTTCTCGCGAAATAAACAGTCGGAGTCACCTAGTGCAG,8500 fluorescence intensity (a.u.)
5,CTGAGTGGCTGGGTGGGGTAGTGAAAAAAATCATCGCGCGCGGAGTCACCTAGTGCAG,18200 fluorescence intensity (a.u.)
6,GCCAAGACGCCCAAAGCACACACTCTCTCTCGCTGTCTTTCGGAGTCACCTAGTGCAG,8490 fluorescence intensity (a.u.)
7,TCTCCGTTGTAATATGTTCTTTGTCCTCGATGTGTTTCCGCGGAGTCACCTAGTGCAG,11400 fluorescence intensity (a.u.)
8,CGGGGTTCTTGTGTTTATTGTTAAGATCCGGTTTGCTGAACGGAGTCACCTAGTGCAG,21900 fluorescence intensity (a.u.)
9,ACTCCCTCCATTTTTTTAATTGACGACGCCATTGACTTTTCGGAGTCACCTAGTGCAG,9350 fluorescence intensity (a.u.)
10,CACTACTATCTGCCTCACCGTTAACCCTACCGAATAAATTCGGAGTCACCTAGTGCAG,8880 fluorescence intensity (a.u.)
11,ATTTTTGACGCCGTTGACTTTTTTTAAATATGTTTGACCGCGGAGTCACCTAGTGCAG,46900 fluorescence intensity (a.u.)
12,TCCCATCACACACACCACCGCTCCGCTCCATGTCGCACCACGGAGTCACCTAGTGCAG,8350 fluorescence intensity (a.u.)
13,CGGTCTTTGCCAAATTCCCACTCCGCTTGGCTTTCTGGCCCGGAGTCACCTAGTGCAG,8250 fluorescence intensity (a.u.)
14,GGGGTGGGGTGGAGAGGGTGAAGCGGCGACGGTGACGATGCGGAGTCACCTAGTGCAG,9870 fluorescence intensity (a.u.)
15,CCGCTCTGATTCGCAAACTATAACACCAAACAAACGGGCGCGGAGTCACCTAGTGCAG,20100 fluorescence intensity (a.u.)
16,ATCTCGGTCTCTCACAAGACACACAGCTAATTAGCTCTATCGGAGTCACCTAGTGCAG,8470 fluorescence intensity (a.u.)
17,CGAAATGGGAGGCGGGGTTTAGGGTTTCCGGCGGGGAGGGCGGAGTCACCTAGTGCAG,25200 fluorescence intensity (a.u.)
18,CGATCTCAGCTGTCACTCACTATGTGGTTCATCTAACTGACGGAGTCACCTAGTGCAG,9510 fluorescence intensity (a.u.)
19,ATACACACTTCAGTCACTCGGTAGGCCACTCCGTACGGCACGGAGTCACCTAGTGCAG,8510 fluorescence intensity (a.u.)
20,AATGTTATTACTATGCCTGGAACGTCACTTATGTATGTCTCGGAGTCACCTAGTGCAG,10500 fluorescence intensity (a.u.)
21,CCAGGAGGGTGAGCTTGATGCAGGGGCGGGTGCGGGCGAGCGGAGTCACCTAGTGCAG,12500 fluorescence intensity (a.u.)
